Hits are enriched below; roughly 2.1% of the tested compounds scored in any of these assays.
ARNT TACC3 PPI: disruptors of ARNT/TACC3 protein interaction, primary screen, biochemical, AlphaScreen, single concentration; AID 623870, 2012; inhibition, % at 9.99 µM; Transforming acidic coiled-coil-containing protein 3 (Homo sapiens), Q9Y6A5; AlphaScreen His-ARNT PAS-B/GST-TACC3 binding, luminescence; TACC3 fragment carries E629A point mutation; 390,000 compounds, 0.66% hits;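 active = mean inhibition of replicates at least 50% and at least half of replicates each reaching 50%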;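 also: 0% = complete ARNT plus TACC3 wells and 100% = ARNT alone without TACC3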
PvdQ inh: P. aeruginosa PvdQ acylase inhibitors, primary screen, biochemical, fluorescence, plate reader and imaging, single point | PvdQ acylase [Pseudomonas aeruginosa LESB58] | purified PvdQ acylase | inhibition, % at 10 µM | 340,000 compounds, 0.063% hits; in the data active = inhibition above about 30%, passing the limit was not always enough;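 also: 0% = vehicle neutral wells and 100% = reference inhibitor wells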
F508del corr: F508del CFTR correction, initial screen, CFBE line, single point; CFBE cells, YFP halide quenching; stimulated with forskolin plus potentiator P3; % fluorescence drop versus neutral controls; activity (quench increase), % at 7.58 µM; 350,000 compounds, 0.36% hits; AID 720511, 2013;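 active = mean added fluorescence quench of at least 8% versus neutral control, with both replicates also reaching 8%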;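 also: cells transiently co-express mutant CFTR-F508del with the halide-sensitive YFP; corrector assay measuring rescue of mutant channel to the surface after 24 h compound exposure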
ERAP1 HTS inh: human ERAP1 aminopeptidase inhibitors, primary screen, biochemical, single point, plate reader; 340,000 compounds, 0.15% hits; AID 652197, 2013; inhibition, % at 10.7 µM; Endoplasmic reticulum aminopeptidase 1 (Homo sapiens), Q9NZ08; recombinant ERAP1, Leu-AMC fluorescence, 60 min;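 active = mean replicate inhibition of at least 30%, or all replicates individually reaching that 30% level; inactive = mean below 30% and not every replicate reaching it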;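 also: 0% = neutral control wells and 100% = L-leucinethiol positive control wells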
Target sequence (Q9NZ08 whole entry, looked up): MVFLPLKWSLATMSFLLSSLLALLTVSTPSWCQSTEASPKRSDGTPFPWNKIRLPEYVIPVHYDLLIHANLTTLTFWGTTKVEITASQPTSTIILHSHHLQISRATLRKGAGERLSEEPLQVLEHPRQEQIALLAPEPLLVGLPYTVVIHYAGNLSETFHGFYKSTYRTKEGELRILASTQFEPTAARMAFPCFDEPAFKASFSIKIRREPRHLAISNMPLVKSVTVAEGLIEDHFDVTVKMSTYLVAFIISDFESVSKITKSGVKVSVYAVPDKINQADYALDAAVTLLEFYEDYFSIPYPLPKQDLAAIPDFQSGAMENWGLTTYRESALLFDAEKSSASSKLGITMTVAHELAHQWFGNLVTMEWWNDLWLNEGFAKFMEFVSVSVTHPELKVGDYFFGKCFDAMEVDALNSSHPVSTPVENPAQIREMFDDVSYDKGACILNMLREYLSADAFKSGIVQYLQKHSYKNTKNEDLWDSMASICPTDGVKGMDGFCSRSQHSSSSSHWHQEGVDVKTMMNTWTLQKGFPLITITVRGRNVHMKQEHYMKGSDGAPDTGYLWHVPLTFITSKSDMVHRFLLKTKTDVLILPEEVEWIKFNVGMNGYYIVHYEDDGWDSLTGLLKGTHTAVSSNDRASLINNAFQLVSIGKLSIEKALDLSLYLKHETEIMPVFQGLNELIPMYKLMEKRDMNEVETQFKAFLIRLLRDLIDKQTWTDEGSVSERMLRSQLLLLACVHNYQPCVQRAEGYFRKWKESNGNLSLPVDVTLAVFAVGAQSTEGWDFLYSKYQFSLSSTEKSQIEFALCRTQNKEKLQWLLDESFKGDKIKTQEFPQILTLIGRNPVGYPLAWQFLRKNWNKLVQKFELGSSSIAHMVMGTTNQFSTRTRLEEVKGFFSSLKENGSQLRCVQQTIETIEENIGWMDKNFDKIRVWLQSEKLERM
rRNA inh HTS: reduced GFP signal of wild-type E. coli, primary screen, bacterial rRNA inhibitor project, GFP/RFP fluorescence, OD600, single point. AID 720706, 2013. GFP signal change (wild-type ribosome), % (test concentration not listed). E. coli WT GFP vs humanized-ribosome RFP mutants, 24 h; active compounds read low; DMSO median 0, no signal -100. 350,000 compounds, 1.6% hits;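 active = significant combined selectivity score with lowered wild-type GFP, culture density cut under 30%, mutant RFP and density less affected; inactive = any of these conditions unmet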
ARNT Alpha ctr-1: AlphaScreen signal interference compounds, dose response, artefact control for ARNT-TACC3 interaction inhibitor project, biochemical, luminescence, cherry-pick. AC50, µM (titrated, usually from 68 µM), without a hit: at the highest dose activity change, negative = signal decrease. shares compounds with ARNT TACC3 PPI. 1,200 compounds, 50% hits. His-ARNT PASB-GST AlphaScreen artifact counter-screen;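 active = every separate test run was called active for a drop in luminescence, with AC50 within twice the top valid dose, actives reach about 71 µM in these data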
ARNT Alpha ctr-2: AlphaScreen signal interference by compounds, dose response, artefact control for ARNT/TACC3 disruptor project, biochemical, dual-tagged ARNT, dry powder. Dual-tagged His-ARNT PASB-GST AlphaScreen artifact counter-screen. AC50, µM. 45 compounds, 70% hits. shares compounds with ARNT TACC3 PPI;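 active = luminescence drop, with half-maximal potency fitted within twice the sample's top valid dose, cut at about 70 µM in these data; inactive = the rest, including signal moving the wrong way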
The depositor's hits bear a star; i = inactive; · = no result shown; [ ] = dose if it differs, or a comment.

SMILES | ARNT TACC3 PPI | PvdQ inh | F508del corr | ERAP1 HTS inh | rRNA inh HTS | ARNT Alpha ctr-1 | others
C[C@@H]1CN([C@H](C)CO)C(=O)CCCn2cc(nn2)CO[C@H]1CN(C)C | 24 | · | -1 | 0 | 3 | ·
O=C(C[C@H]1CC[C@H]2[C@@H](COC[C@H](O)CN2C(=O)c2ccncc2)O1)NC1CCC1 | -6 | · | -1 | 3 | 0 | ·
CC(C)c1cn(CC[C@H]2CC[C@@H](NC(=O)C3CCOCC3)[C@@H](CO)O2)nn1 | · | · | 2 | 3 | 3 | ·
O=C(N/N=C/c1ccccc1O)C1SCCCS1 | 56* | 0 | -4 | -3 | -14* | -28%
O=C(CCN1CCCCC1)NCC[C@H]1CC[C@@H](NC(=O)C2CC2)[C@H](CO)O1 | -4 | · | -2 | 1 | 2 | ·
Cc1ccc(-n2c(SCC(N)=O)nnc2-c2ccccn2)cc1 | 55* | -11 | · | · | · | -21%
Nc1nnc2c(n1)CCCC2 | 55* | -11 | · | · | · | -10%
CO[C@@H]1CN(C)C(=O)c2cc(NC(=O)C3CCC3)ccc2OC[C@H](C)N(Cc2ccncc2)C[C@H]1C | · | · | 3 | · | -2 | ·
NC1=NN=C(N2N=C(c3ccccc3)CC2(O)C(F)(F)F)n2ncnc2C1 (stereo not given) | 54* | -22 | 2 | -1 | 10 | -1%
Nc1ncnc(N)c1N=Nc1ccccc1 | 0 | -11 | 3 | 1 | 9 | ·
Nc1nonc1N/N=C/c1c(O)ccc2ccccc12 | -1 | 1 | -3 | 1 | -44 | ·
O=S(=O)(Nc1ccc2nc(C(F)(F)F)[nH]c2c1)c1ccccc1 | -2 | -13 | · | · | · | ·
CCC(=O)N[C@H]1C=C[C@H](CC(=O)NCc2ccccc2OC)O[C@H]1CO | · | · | -1 | -2 | 0 | ·
COc1cccc(/C=N/NC(=O)CNC(=O)c2cccnc2)c1O | 59* | -14 | 2 | -3 | 3 | 2%
C[C@@H]1CN([C@@H](C)CO)C(=O)c2cc(NC(=O)c3ccccc3)ccc2O[C@@H](C)CCCCO[C@@H]1CN(C)C(=O)Nc1ccccc1 | -16 | · | -2 | 1 | 4 | ·
Oc1c(C(c2ccccn2)N2CCCCC2)cc(Cl)c2cccnc12 (stereo not given) | 69* | 1 | -2 | · | -43 | 8.1µM*
C[C@@H](C(=O)Nc1nc(-c2ccccn2)cs1)N1C(=O)C2CCCCC2C1=O (stereo not given in full) | 63* | -16 | · | · | · | 21µM*
O=C(O)c1ccc(C2CCCCC2)cn1 | 63* | -13 | · | · | · | -22%
C[C@H]1CN([C@@H](C)CO)C(=O)c2cc(C3=CCCC3)cnc2O[C@H]1CN(C)C(=O)NC1CCCC1 | · | · | -4 | 2 | 0 | ·
CC(C)CC#Cc1ccc2c(c1)O[C@H](CN(C)C(=O)c1cccc(F)c1)[C@@H](C)CN([C@@H](C)CO)S2(=O)=O | 3 | · | -2 | -2 | -2 | ·
COC(=O)[C@H](Cc1ccccc1)N1CC2=C[C@@H](C3CC3)n3c(=O)n(C)c(=O)n3[C@H]2[C@@H]1[C@@H](O)Cc1ccccc1 | 8 | · | 4 | -2 | · | ·
CC(C)(C)c1cc(C(=O)NCCCn2ccnc2)cc(C(C)(C)C)c1 | 61* | -12 | -6 | -3 | -44 | -11%
COCCn1c(C)cc(C(=O)COC(=O)c2ccc([N+](=O)[O-])o2)c1C | 52* | -7 | 0 | -2 | -2 | -16%

From PubChem
